The text below walks through data of the supplement of paper PMC12669797.

In one experiment the test system is ES2. Briefly: cell viability relative to DMSO control (MTS) (fraction of DMSO control); higher = more viable cells / less growth inhibition. The settings on record: 10 µM; 48 h. The procedure, abridged:
(§1)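 After 24 h of growth in 96-well plates at 5000 cells per well, TOV-21G and ES2 clear cell carcinoma cells were treated for 48 h with a 367-compound […] library at 10 µM final concentration. Cell viability was measured by MTS assay and expressed relative to vehicle control wells as a fraction.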

For a further experiment, the system named is TOV-21G. The experiment is described as above. The settings on record: 10 µM; 48 h. The procedure, abridged:
as §1

Where a name gives a salt, the structure may show the parent alone. ± gives the standard deviation of the averaged measurements.

Turning to `CCCC[C@@H](C)/C=C(C)/C=C(\C)C(=O)NC1=C[C@@](O)(/C=C/C=C/C=C/C(=O)NC2=C(O)CCC2=O)[C@@H]2O[C@@H]2C1=O` [Manumycin A], the cell viability in the experiment on ES2 came to 1.06; in the experiment on TOV-21G, 1.61.

As for `COc1cc([C@@H]2c3cc4c(cc3[C@@H](O[C@@H]3O[C@@H]5CO[C@@H](C)O[C@H]5[C@H](O)[C@H]3O)[C@H]3COC(=O)[C@H]23)OCO4)cc(OC)c1O` [Etoposide (VP-16)], the cell viability with ES2 is 0.655; with TOV-21G, 0.658.

Take `Nc1ncn([C@@H]2O[C@H](CO)[C@@H](O)[C@H]2O)c(=O)n1` [Azacytidine]: the values for the cell viability in the experiment with ES2 and in the experiment on TOV-21G were 0.664 and 0.779, respectively.

With `CC(C)C[C@H](NC(=O)[C@H](Cc1ccccc1)NC(=O)c1cnccn1)B(O)O` [bortezomib], the cell viability with ES2 is 0.302; in the experiment with TOV-21G it was 0.432.

Regarding `CSCC[C@H](NC(=O)c1ccc(NC[C@@H](N)CS)cc1-c1ccccc1)C(=O)O`, the cell viability with ES2 is 1.55; in the experiment on TOV-21G it was 1.

As to `CCN(CC)CCCCNc1ncc2cc(-c3cc(OC)cc(OC)c3)c(NC(=O)NC(C)(C)C)nc2n1`, the figures for the cell viability with ES2 and with TOV-21G were 0.366 and 0.915, respectively.

For the compound `Ic1cccc(CSc2nnc(-c3ccncc3)o2)c1` [GSK-3 inhibitor II], the cell viability with ES2 was found to be 1.09; with TOV-21G it was 1.19.

Turning to `COc1cc2ncc(-c3ccccc3)nc2cc1OC`, the cell viability with ES2 is 0.862 ± 0.058; in the experiment on TOV-21G, 0.955 ± 0.13.

Consider `COC(=O)C[C@H](NC(=O)[C@H](C)NC(=O)[C@@H](NC(=O)OCc1ccccc1)C(C)C)C(=O)CF`, for which the cell viability turned out to be 1.42 in the experiment on ES2 and 1.16 in the experiment on TOV-21G.

With `NC1=N/C(=C2/CCNC(=O)c3[nH]ccc32)C(=O)N1` [Debromohymenialdisine (DBH)], the cell viability with ES2 was 1.25; in the experiment with TOV-21G, 1.12.

For `O=C(Nc1cccc2cccnc12)c1ccc(N2C(=O)[C@@H]3[C@H](C2=O)[C@@H]2C=C[C@H]3C2)cc1` [IWR-1-endo], the results for the cell viability in the experiment with ES2 and in the experiment with TOV-21G were 0.998 and 0.582, respectively.

As for `Cc1cc(N)c2ccccc2[n+]1CCCCCCCCCC[n+]1c(C)cc(N)c2ccccc21` [Dequalinium], the cell viability with ES2 was determined as 0.383; with TOV-21G, 0.42.

In the case of `CC(C)CC(NC(=O)CNC(=O)OCc1ccccc1)C(=O)NC(Cc1ccccc1)C(=O)CCl` (centres undefined), the cell viability with ES2 amounted to 0.398; with TOV-21G it was 0.479.

Regarding `Cc1ccc(-c2cn3c4c(sc3n2)CCCC4)cc1` [Pifithrin-a (cyclic)], the cell viability was determined as 1.03 in the experiment on ES2 and 1.11 in the experiment on TOV-21G.

On to `CN(C)CCCN1c2ccccc2Sc2ccc(Cl)cc21` [chlorpromazine hydrochloride], for which the cell viability with ES2 was 0.947; in the experiment with TOV-21G it was 0.868.

In the case of `Cc1cccc(-c2nn3c(c2-c2ccnc4ccc(C(N)=O)cc24)CCC3)n1`, the cell viability with ES2 stood at 0.988; with TOV-21G, 1.02.

`NNCCc1ccccc1` [Phenelzine]: the cell viability was found to be 1.13 in the experiment with ES2 and 1.25 in the experiment with TOV-21G.

Regarding `Cc1c[nH]c(/C=C2\C(=O)Nc3ccccc32)c1CCC(=O)O`, the cell viability was determined as 1.1 with ES2 and 1.08 in the experiment with TOV-21G.

`N#CCCc1ccc2c(c1)-c1[nH]c3ccc([N+](=O)[O-])cc3c1CC(=O)N2` [Alsterpaullone, 2-cyanoethyl]: the cell viability was 0.893 in the experiment on ES2 and 0.778 in the experiment with TOV-21G.

`CO[C@H]1C[C@@H]2CC[C@@H](C)[C@@](O)(O2)C(=O)C(=O)N2CCCC[C@H]2C(=O)O[C@H]([C@H](C)C[C@@H]2CC[C@@H](OC(=O)C(C)(CO)CO)[C@H](OC)C2)CC(=O)[C@H](C)/C=C(\C)[C@@H](O)[C@@H](OC)C(=O)[C@H](C)C[C@H](C)/C=C/C=C/C=C/1C` [temsirolimus]: the values for the cell viability with ES2 and in the experiment on TOV-21G were 0.824 and 0.516, respectively.

Turning to `Cc1cc(C=C2C(=O)C=CC2=O)cc(C)c1O`, the cell viability is 0.801 in the experiment with ES2 and 1.21 with TOV-21G.

With `C[n+]1ccc(-c2c3nc(c(-c4cc[n+](C)cc4)c4ccc([nH]4)c(-c4cc[n+](C)cc4)c4ccc([nH]4)c(-c4cc[n+](C)cc4)c4nc2C=C4)C=C3)cc1`, the cell viability with ES2 was determined as 0.933; with TOV-21G, 0.79.

As for `COc1cc2ncnc(Nc3ccc(NC(=O)c4ccccc4)cc3)c2cc1OC` [Aurora kinase inhibitor II], the values for the cell viability with ES2 and in the experiment with TOV-21G were 1.09 and 0.688, respectively.

Regarding `COCC[n+]1c2c(n(Cc3cnccn3)c1C)C(=O)c1ccccc1C2=O`, the cell viability amounted to 0.242 in the experiment with ES2 and 0.291 in the experiment on TOV-21G.

For the compound `O=c1oc2c(O)c(O)cc3c(=O)oc4c(O)c(O)cc1c4c23` [Ellagic acid], the cell viability in the experiment on ES2 came to 0.827; in the experiment with TOV-21G, 0.935.

Regarding `CC(=O)O[C@H]1C(=O)[C@@]2(C)[C@H]([C@H](OC(=O)c3ccccc3)[C@]3(O)C[C@H](OC(=O)[C@H](O)[C@@H](NC(=O)c4ccccc4)c4ccccc4)C(C)=C1C3(C)C)[C@]1(OC(C)=O)CO[C@@H]1C[C@@H]2O` [Paclitaxel], the cell viability was 0.467 in the experiment with ES2 and 1.25 with TOV-21G.

Consider `Cc1c2oc3c(C)ccc(C(=O)N[C@@H]4C(=O)N[C@H](C(C)C)C(=O)N5CCC[C@H]5C(=O)N(C)CC(=O)N(C)[C@@H](C(C)C)C(=O)O[C@@H]4C)c3nc-2c(C(=O)N[C@@H]2C(=O)N[C@H](C(C)C)C(=O)N3CCC[C@H]3C(=O)N(C)CC(=O)N(C)[C@@H](C(C)C)C(=O)O[C@@H]2C)c(N)c1=O` [Actinomycin D], for which the cell viability worked out at 0.584 in the experiment on ES2 and 0.456 in the experiment with TOV-21G.
